Laboratory results as given in PubChem BioAssay (NCI).
About 79,000 compounds went through this panel and 15% of them were active in at least one assay; those are over-represented in the sample as a whole. Unmarked numbers belong to inactive results. Calls of active or inactive are those of the source. Cut-off read from the data, not from the text of the source: active = growth inhibition above about 70%; inactive = the rest.

Assays:
[1] = NCI Yeast Anticancer Drug Screen. Data for the rad50 strain (AID 155);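 note: 0% = growth of vehicle-only cultures of the same strain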; conditions: S. cerevisiae rad50 strain growth inhibition, active compounds read high
Summary of the method: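 DNA repair mutant yeast, compound exposure, growth read-out; inhibition is taken relative to vehicle.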

[2] = NCI Yeast Anticancer Drug Screen. Data for the mec2-1 strain (AID 157); conditions: S. cerevisiae mec2-1 strain, active compounds read high
Summary of the method: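 mec2-1 yeast strain, carrying an alteration in DNA damage repair or cell cycle control, was exposed to compounds; growth inhibition was measured relative to vehicle-treated controls.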

[3] = NCI Yeast Anticancer Drug Screen. Data for the sgs1 mgt1 strain (AID 161);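 note: 0% = growth of cultures given vehicle only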; conditions: S. cerevisiae sgs1 mgt1 strain, active compounds read high
Summary of the method: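 Yeast cells carrying a defined DNA-repair defect were exposed to test compounds. Growth inhibition was measured relative to vehicle-treated controls.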

[4] = NCI Yeast Anticancer Drug Screen. Data for the cln2 rad14 strain (AID 165);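 note: 0% = growth equal to vehicle treated cultures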; conditions: S. cerevisiae cln2 rad14 strain, active compounds read high
Summary of the method: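 Yeast carrying cln2 and rad14 alterations (cell cycle control and DNA damage repair) were exposed to compounds. Growth inhibition was measured against vehicle-treated controls.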

[5] = NCI Yeast Anticancer Drug Screen. Data for the bub3 strain (AID 167); conditions: S. cerevisiae bub3 mutant strain, active compounds read high
Summary of the method: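 In this screen, a yeast mutant lacking normal mitotic checkpoint function is challenged with compound. Relative growth versus vehicle gives the inhibition value.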

[6] = NCI Yeast Anticancer Drug Screen. Data for the mlh1 rad18 strain (AID 175); conditions: S. cerevisiae mlh1 rad18 strain growth inhibition, active compounds read high
Summary of the method: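 Growth inhibition of the yeast strain was measured after compound exposure and expressed relative to vehicle-treated controls. The strain carries defined defects in DNA damage repair.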

[7] = at 5.0 µM (retest, dose inferred, filed as 0.5)
[8] = at 50.0 µM (retest, dose inferred, filed as 5.0)

## C1CC[CH]([Sn]([CH]2CCCCC2)[CH]2CCCCC2)CC1.C1CC[CH]([Sn]([CH]2CCCCC2)[CH]2CCCCC2)CC1
[1]; [7]
  growth inhibition: 2%
[1]; [8]
  growth inhibition: 34%
[1]; at 50.0 µM
  growth inhibition: 31.5%
[2]; [7]
  growth inhibition: 0%
[2]; [8]
  growth inhibition: 34%
[2]; at 50.0 µM
  growth inhibition: 63.3%
[3]; [7]
  growth inhibition: 4%
[3]; [8]
  growth inhibition: 17%
[3]; at 50.0 µM
  growth inhibition: 75.7% (active)
[4]; [7]
  growth inhibition: 3%
[4]; [8]
  growth inhibition: -9%
[4]; at 50.0 µM
  growth inhibition: -30.2%
[5]; [7]
  growth inhibition: 3%
[5]; [8]
  growth inhibition: -2%
[5]; at 50.0 µM
  growth inhibition: 9.5%
[6]; [7]
  growth inhibition: 0%
[6]; [8]
  growth inhibition: 4%
[6]; at 50.0 µM
  growth inhibition: 87.9% (active)

## S=P(Nc1ccccc1)(Oc1ccccc1)c1ccccc1 (configuration not stated)
[1]; [7]
  growth inhibition: -1%
[1]; [8]
  growth inhibition: 90% (active)
[1]; at 50.0 µM
  growth inhibition: 93.8% (active)
[2]; [7]
  growth inhibition: 5%
[2]; [8]
  growth inhibition: 91% (active)
[2]; at 50.0 µM
  growth inhibition: 94.5% (active)
[3]; [7]
  growth inhibition: 3%
[3]; [8]
  growth inhibition: 90% (active)
[3]; at 50.0 µM
  growth inhibition: 93.3% (active)
[4]; [7]
  growth inhibition: -1%
[4]; [8]
  growth inhibition: 87% (active)
[4]; at 50.0 µM
  growth inhibition: 91% (active)
[5]; [7]
  growth inhibition: 1%
[5]; [8]
  growth inhibition: 88% (active)
[5]; at 50.0 µM
  growth inhibition: 92.4% (active)
[6]; [7]
  growth inhibition: 6%
[6]; [8]
  growth inhibition: 88% (active)
[6]; at 50.0 µM
  growth inhibition: 92.7% (active)

## CCCCCCCCCCCC[As](=O)(O)O
[1]; [7]
  growth inhibition: 0%
[1]; [8]
  growth inhibition: 31%
[1]; at 50.0 µM
  growth inhibition: 99.4% (active)
[2]; [7]
  growth inhibition: -1%
[2]; [8]
  growth inhibition: 26%
[2]; at 50.0 µM
  growth inhibition: 99.3% (active)
[3]; [7]
  growth inhibition: 7%
[3]; [8]
  growth inhibition: 48%
[3]; at 50.0 µM
  growth inhibition: 98.2% (active)
[4]; [7]
  growth inhibition: -3%
[4]; [8]
  growth inhibition: 46%
[4]; at 50.0 µM
  growth inhibition: 98.5% (active)
[5]; [7]
  growth inhibition: 3%
[5]; [8]
  growth inhibition: 53%
[5]; at 50.0 µM
  growth inhibition: 99.2% (active)
[6]; [7]
  growth inhibition: 6%
[6]; [8]
  growth inhibition: 51%
[6]; at 50.0 µM
  growth inhibition: 98.9% (active)

## O=C(OCc1ccccc1)C(C(Cl)c1ccccc1)N(Cc1ccccc1)Cc1ccccc1 (configuration not stated)
[1]; [7]
  growth inhibition: -2%
[1]; [8]
  growth inhibition: 53%
[1]; at 50.0 µM
  growth inhibition: 90.8% (active)
[2]; [7]
  growth inhibition: 3%
[2]; [8]
  growth inhibition: 65%
[2]; at 50.0 µM
  growth inhibition: 81.2% (active)
[3]; [7]
  growth inhibition: -1%
[3]; [8]
  growth inhibition: 50%
[3]; at 50.0 µM
  growth inhibition: 85.5% (active)
[4]; [7]
  growth inhibition: 1%
[4]; [8]
  growth inhibition: 53%
[4]; at 50.0 µM
  growth inhibition: 89.8% (active)
[5]; [7]
  growth inhibition: -1%
[5]; [8]
  growth inhibition: 49%
[5]; at 50.0 µM
  growth inhibition: 67.7%
[6]; [7]
  growth inhibition: -1%
[6]; [8]
  growth inhibition: 56%
[6]; at 50.0 µM
  growth inhibition: 86.5% (active)
